# From the supplement of paper PMC10849652
# Of roughly 7,900 targets only a part is listed; those with a hit were picked by preference. About 0.6% of all pairs of compound and target were hits. Values without a mark were called inactive.
# Experiments:
# Assay in all cases: log2 fold change, soluble protein after heating vs DMSO (PISA); higher = thermal stabilisation; K562 cells, 10 uM, 30 min; active = over 0.2 and 3.5 SD of the protein, either way, in both replicates (recomputed)
# erlotinib = compound: C#Cc1cccc(Nc2ncnc3cc(OCCOC)c(OCCOC)cc23)c1 [erlotinib]
# How it was run: (§1)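 Soluble protein was quantified by TMTpro 16plex LC-MS/MS after channel sums were equalised. It was obtained as the supernatant after 21,000xg for 90 min from pooled aliquots of K562 cells (2×10^6 cells/mL, 10 μM compound, 30 min) heated for 3 min across 48°C-58°C and extracted in PBS with 0.5% NP-40 at 4°C. Thermal stability values are relative to control samples and come from duplicates. They are given as log2 fold changes.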
# [1] = compound: C/C(=N\NC(=O)C1=CC(=CC=C1)S(=O)(=O)N2CCOCC2)/C3=C(C=CC(=C3)Cl)O
# How it was run: as §1
# [2] = compound: C1=CC(=C(C=C1Cl)C2=NC3=NC=CN=C3C(=N2)NC4=CC=NC=C4)F
# How it was run: as §1
# [3] = compound: C1=CC(=CC=C1C2=NC3=C(N2)C=C(C=C3)C(=O)N)OC4=CC=C(C=C4)Cl
# How it was run: as §1
# [4] = compound: C1=CC2=C(C=CC(=C2)/C=C\3/C(=O)NC(=NCC4=CC=CS4)S3)N=C1
# How it was run: as §1
# [5] = compound: C1=CC2=NC=CN=C2C=C1/C=C/3\C(=O)NC(=O)S3
# How it was run: as §1
# [6] = compound: C1=CC=C(C=C1)C2=NC(=C(N2)C3=CC=NC=C3)C4=CC(=C(C=C4)Cl)O
# How it was run: as §1
# [7] = compound: C1=CC=C2C(=C1)C3=NNC4=CC=CC(=C43)C2=O
# How it was run: as §1
# [8] = compound: C1CCN(C1)C(=O)NC2=CC=CC(=C2)NC3=NC=C(C(=N3)NCCC4=CN=CN4)Br
# How it was run: as §1
# [9] = compound: C1CN(CCC1(CC2=CC=C(C=C2)Cl)N)C3=NC=NC4=C3C=CN4
# How it was run: as §1
# UniProt O00220, sequence (O00220 whole entry, looked up): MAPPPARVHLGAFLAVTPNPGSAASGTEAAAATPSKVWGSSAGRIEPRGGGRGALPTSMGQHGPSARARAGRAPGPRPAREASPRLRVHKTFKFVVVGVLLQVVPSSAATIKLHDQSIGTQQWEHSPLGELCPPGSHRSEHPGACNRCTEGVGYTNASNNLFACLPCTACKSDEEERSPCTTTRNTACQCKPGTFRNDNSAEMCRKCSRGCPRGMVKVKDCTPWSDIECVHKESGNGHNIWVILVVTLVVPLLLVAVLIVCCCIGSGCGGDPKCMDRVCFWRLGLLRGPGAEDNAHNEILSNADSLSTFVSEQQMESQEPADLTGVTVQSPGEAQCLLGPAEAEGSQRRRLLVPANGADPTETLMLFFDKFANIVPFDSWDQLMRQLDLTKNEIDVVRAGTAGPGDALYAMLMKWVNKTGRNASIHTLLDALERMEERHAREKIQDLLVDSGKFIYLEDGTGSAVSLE
# UniProt O43379, sequence (O43379 whole entry, looked up): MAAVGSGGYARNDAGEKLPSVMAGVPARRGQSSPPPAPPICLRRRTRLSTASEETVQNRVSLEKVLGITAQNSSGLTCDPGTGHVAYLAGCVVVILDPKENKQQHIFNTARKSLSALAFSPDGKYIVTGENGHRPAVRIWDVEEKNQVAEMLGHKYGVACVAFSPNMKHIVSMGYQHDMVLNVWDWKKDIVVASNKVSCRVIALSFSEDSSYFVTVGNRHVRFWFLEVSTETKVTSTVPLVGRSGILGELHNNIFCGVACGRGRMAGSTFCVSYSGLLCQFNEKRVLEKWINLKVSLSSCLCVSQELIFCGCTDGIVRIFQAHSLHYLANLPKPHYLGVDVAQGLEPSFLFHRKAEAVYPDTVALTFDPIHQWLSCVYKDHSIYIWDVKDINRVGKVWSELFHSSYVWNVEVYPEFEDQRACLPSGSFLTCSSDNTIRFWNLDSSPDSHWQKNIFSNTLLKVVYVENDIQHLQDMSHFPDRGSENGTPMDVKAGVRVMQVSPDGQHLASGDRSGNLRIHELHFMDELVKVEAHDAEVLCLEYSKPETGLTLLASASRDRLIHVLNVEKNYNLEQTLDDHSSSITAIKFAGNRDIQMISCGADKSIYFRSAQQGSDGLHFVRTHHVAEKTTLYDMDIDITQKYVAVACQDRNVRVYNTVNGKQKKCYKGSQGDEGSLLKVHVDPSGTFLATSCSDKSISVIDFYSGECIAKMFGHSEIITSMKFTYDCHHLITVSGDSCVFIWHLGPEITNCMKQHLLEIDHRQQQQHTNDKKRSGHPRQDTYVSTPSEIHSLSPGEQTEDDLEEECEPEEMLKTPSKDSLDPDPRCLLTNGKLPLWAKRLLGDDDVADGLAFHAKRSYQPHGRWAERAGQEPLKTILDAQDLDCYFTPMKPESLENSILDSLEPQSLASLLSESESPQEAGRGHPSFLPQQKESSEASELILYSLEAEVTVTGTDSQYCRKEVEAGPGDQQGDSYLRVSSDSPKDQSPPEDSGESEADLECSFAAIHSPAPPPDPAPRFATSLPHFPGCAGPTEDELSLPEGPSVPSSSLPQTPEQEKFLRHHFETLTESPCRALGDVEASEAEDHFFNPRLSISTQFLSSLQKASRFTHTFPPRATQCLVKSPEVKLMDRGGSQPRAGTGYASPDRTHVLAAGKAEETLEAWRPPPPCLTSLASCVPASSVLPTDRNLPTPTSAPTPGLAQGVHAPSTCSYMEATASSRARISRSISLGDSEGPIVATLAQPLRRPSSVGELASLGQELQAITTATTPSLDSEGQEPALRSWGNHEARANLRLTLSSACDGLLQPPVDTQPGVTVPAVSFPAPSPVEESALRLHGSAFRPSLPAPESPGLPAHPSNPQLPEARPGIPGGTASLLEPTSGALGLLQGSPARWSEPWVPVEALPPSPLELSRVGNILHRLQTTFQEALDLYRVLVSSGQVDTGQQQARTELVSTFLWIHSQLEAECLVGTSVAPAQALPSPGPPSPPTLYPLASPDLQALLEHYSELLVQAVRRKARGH
# UniProt Q9NQ34, sequence (Q9NQ34 whole entry, looked up): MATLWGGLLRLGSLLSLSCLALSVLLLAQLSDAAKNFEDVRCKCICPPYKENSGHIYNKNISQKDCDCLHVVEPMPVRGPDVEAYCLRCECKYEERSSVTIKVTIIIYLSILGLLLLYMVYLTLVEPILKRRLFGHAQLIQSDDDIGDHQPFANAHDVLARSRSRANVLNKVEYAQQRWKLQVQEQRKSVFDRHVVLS
# UniProt P22314, sequence (P22314 whole entry, looked up): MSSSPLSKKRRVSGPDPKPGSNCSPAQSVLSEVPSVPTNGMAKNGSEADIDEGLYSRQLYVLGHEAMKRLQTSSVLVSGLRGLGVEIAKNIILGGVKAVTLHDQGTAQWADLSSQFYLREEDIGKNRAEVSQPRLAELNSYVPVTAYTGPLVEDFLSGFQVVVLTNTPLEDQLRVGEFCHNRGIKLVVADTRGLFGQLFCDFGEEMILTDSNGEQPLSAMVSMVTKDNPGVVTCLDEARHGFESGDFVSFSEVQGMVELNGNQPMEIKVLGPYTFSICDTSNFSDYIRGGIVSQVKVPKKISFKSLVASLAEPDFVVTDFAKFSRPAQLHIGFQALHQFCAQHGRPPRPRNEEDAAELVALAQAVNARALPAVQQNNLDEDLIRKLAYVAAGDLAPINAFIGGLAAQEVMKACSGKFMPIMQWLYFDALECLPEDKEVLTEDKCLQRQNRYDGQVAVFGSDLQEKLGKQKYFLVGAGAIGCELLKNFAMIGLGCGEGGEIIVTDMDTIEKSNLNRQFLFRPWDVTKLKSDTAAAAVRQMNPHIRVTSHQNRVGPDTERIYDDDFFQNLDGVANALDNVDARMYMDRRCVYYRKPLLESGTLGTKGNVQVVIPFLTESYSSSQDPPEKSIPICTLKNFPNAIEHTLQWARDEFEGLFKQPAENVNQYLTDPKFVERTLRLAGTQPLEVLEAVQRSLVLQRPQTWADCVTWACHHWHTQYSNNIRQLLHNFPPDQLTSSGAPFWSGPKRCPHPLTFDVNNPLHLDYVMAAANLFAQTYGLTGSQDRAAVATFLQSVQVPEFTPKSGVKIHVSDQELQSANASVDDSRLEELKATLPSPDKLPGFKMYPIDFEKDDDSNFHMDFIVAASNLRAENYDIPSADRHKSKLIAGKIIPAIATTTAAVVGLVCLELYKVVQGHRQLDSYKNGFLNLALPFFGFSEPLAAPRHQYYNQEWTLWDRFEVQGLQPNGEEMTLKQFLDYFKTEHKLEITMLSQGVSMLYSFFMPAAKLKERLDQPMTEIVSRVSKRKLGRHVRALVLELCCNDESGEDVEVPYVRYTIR
# UniProt Q9H3M7, sequence (Q9H3M7 whole entry, looked up): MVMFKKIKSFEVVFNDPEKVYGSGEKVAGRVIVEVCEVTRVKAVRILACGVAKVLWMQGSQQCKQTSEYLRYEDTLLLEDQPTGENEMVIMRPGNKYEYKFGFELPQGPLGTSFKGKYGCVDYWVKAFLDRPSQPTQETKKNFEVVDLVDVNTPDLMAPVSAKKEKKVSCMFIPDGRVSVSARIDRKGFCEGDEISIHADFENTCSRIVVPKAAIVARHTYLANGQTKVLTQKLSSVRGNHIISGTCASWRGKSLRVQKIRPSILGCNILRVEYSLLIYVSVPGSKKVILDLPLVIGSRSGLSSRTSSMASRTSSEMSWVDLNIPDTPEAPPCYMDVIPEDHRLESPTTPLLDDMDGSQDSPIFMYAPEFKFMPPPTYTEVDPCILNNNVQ
# UniProt O60763, sequence (O60763 whole entry, looked up): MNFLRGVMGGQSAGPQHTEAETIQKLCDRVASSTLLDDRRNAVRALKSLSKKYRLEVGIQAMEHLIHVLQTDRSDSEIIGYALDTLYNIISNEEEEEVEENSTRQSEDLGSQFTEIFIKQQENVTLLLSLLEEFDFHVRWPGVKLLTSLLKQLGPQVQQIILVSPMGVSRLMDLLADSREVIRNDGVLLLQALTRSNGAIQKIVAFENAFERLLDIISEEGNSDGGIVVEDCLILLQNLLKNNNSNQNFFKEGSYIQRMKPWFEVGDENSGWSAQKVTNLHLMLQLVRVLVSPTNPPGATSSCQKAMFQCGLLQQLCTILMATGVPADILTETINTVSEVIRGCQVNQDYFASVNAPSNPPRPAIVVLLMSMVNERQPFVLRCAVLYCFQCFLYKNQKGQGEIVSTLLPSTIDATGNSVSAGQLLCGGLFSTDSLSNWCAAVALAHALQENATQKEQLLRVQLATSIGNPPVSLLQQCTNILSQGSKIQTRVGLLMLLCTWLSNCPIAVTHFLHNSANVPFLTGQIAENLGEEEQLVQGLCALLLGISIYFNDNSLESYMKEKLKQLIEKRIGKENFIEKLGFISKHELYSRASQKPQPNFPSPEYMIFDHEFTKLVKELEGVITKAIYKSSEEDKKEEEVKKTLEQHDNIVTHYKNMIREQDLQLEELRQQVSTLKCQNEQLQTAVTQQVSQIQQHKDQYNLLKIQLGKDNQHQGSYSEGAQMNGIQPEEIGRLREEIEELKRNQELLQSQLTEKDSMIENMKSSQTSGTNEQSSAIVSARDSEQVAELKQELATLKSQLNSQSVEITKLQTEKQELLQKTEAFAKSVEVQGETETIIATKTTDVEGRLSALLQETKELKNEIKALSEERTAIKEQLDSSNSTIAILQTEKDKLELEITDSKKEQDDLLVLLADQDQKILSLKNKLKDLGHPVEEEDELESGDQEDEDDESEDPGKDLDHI
# UniProt P26368, sequence (P26368 whole entry, looked up): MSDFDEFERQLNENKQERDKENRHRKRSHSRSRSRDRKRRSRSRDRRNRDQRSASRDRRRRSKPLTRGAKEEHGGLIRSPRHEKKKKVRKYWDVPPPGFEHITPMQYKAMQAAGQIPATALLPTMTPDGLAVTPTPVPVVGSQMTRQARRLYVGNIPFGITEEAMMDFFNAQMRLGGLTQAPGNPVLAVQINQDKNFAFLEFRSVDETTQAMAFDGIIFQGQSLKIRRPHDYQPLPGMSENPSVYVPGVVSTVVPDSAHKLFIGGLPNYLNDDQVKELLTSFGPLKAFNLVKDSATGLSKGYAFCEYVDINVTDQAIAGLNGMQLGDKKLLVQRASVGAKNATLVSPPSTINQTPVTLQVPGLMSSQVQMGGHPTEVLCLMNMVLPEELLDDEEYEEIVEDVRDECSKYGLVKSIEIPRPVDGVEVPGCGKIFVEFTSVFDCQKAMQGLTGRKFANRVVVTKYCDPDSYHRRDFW
Target,log2 fold change (erlotinib),log2 fold change [1],log2 fold change [2],log2 fold change [3],log2 fold change [4],log2 fold change [5],log2 fold change [6],log2 fold change [7],log2 fold change [8],log2 fold change [9]
VRK2 (UniProt Q86Y07),0.004,0.014,-0.021,-0.026,-0.065,0.011,-0.02,0.118,0.013,0.072
VRK1 (UniProt Q99986),0.087,-0.055,0.119,-0.016,0.038,-0.024,-0.039,0.078,-0.044,-0.045
TTC38 (UniProt Q5R3I4),0.749 (active),0.032,0.082,0.072,0.021,-0.002,0.035,0.09,-0.06,0.025
XPO5 (UniProt Q9HAV4),0.011,0.103,0.105,-0.005,0.011,0.016,0.023,-0.019,-0.024,-0.001
U2AF2 (UniProt P26368),0.012,0.045,-0.013,0.029,-0.045,-0.004,0.012,-0.048,-0.026,-0.074
WDR37 isoform 2 (UniProt Q9Y2I8),0.039,0.006,-0.097,0.012,-0.026,-0.204,0.006,-0.144,0.01,-0.088
VPS8 (UniProt Q8N3P4),0.005,0.036,0.017,-0.024,0.016,0.031,0.041,0.012,0.026,0.027
TNFRSF10A (UniProt O00220),-0.01,-0.05,-0.023,-0.014,0.049,-0.012,-0.026,0.018,-0.039,-0.049
TNPO3 (UniProt Q9Y5L0),-0.01,0.132,0.068,-0.009,-0.014,0.029,0.023,-0.007,0.004,-0.03
VPS51 (UniProt Q9UID3),-0.003,0.123,-0.02,-0.01,-0.002,0.035,-0.014,-0.016,-0.029,-0.02
UBA1 (UniProt P22314),0.1,0.166,0.074,-0.024,0.114,-0.004,0.065,0.023,-0.034,-0.175
VPS11 (UniProt Q9H270),-0.041,0.099,0.015,0.005,0.058,0.068,0.03,-0.011,0.002,0.027
USP48 isoform 8 (UniProt Q86UV5),0.114,0.186,0.14,-0.033,0.028,-0.013,0.049,-0.049,-0.103,-0.029
XPO6 (UniProt Q96QU8),0.07,0.056,-0.465 (active),-0.055,0.093,-0.15,-0.01,-0.008,0.087,0.02
UCHL5 (UniProt Q9Y5K5),-0.018,0.094,0.005,-0.024,0.036,0.008,0.02,0.03,-0.001,-0.01
USP24 (UniProt Q9UPU5),0.126,-0.147,0.101,-0.113,0.092,0.148,0.141,0.094,0.181,0.297
TPM2 (UniProt P07951),-0.05,0.009,0.417,0.021,-0.146,0.025,0.102,0.02,-0.069,0.101
WDR11 (UniProt Q9BZH6),0.103,-0.081,0.145,-0.004,0.115,0.067,-0.168,0.005,0.091,0.023
TRIP10 (UniProt Q15642),0.052,0.015,0.203,0.022,0.013,-0.025,0.044,0.011,0.013,-0.026
TMEM9B (UniProt Q9NQ34),0.062,-0.044,0.009,-0.006,0.055,-0.013,-0.016,-0.016,-0.006,0.042
VTI1B (UniProt Q9UEU0),0.011,-0.008,-0.023,-0.02,0,0.03,-0.055,-0.036,0.022,0.046
VDAC1 (UniProt C9JI87),0.277,-0.05,0.095,-0.01,0.13,0.124,0.091,-0.04,–,–
TMEM9 (UniProt Q9P0T7),0.014,0.008,0.254,-0.021,-0.034,-0.117,0.037,-0.004,-0.053,-0.025
UFM1 (UniProt P61960),0.026,0.072,0.093,0.064,-0.015,-0.002,0.12,0.172,-0.297,0.088
TXNIP (UniProt Q9H3M7),0.013,0.017,0.082,0.025,0.108,0.124,0.141,0.034,0.137,0.041
WDR62 isoform 4 (UniProt O43379),0.046,0.015,-0.118,0.055,-0.016,0.046,-0.05,-0.041,0,0.014
WEE1 (UniProt P30291),0.029,-0.06,-0.081,0.047,-0.206,0.249,-0.177,0.037,-0.085,-0.239
USO1 isoform 2 (UniProt O60763),-0.008,0.046,0.051,-0.028,-0.049,0.059,0.004,-0.028,0.033,-0.014
UTP3 (UniProt Q9NQZ2),-0.098,-0.076,-0.748,0.063,-0.068,0,-0.255,-0.004,0.006,-0.203
WASHC5 (UniProt Q12768),0.019,0.084,-0.061,-0.004,0.088,-0.058,0.04,0.018,0.002,0.002
